This is part of a sample that, as a whole, favours compounds with a hit. Of some 79,000 tested, about 15% had one in any assay. Unmarked numbers belong to inactive results. Activity calls are given as the source filed them. No stated cut-off is given here; in the data, active means growth inhibition above about 70%; inactive means the rest.
assay: NCI Yeast Anticancer Drug Screen. Data for the bub3 strain (AID 167); conditions: S. cerevisiae bub3 mutant strain, at 50.0 µM, active compounds read high
Procedure, shortened: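 Mutant yeast screening strain plus compound; vehicle-treated cultures serve as the 0% inhibition reference.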

| SMILES | growth inhibition |
| --- | --- |
| O=C(O)c1c[n+]([O-])ccc1Cl | -8.2% |
| C[N+](C)(C)CC(=O)N/N=C/c1oc(-c2cccc([N+](=O)[O-])c2)c(-c2cccc([N+](=O)[O-])c2)c1[N+](=O)[O-] | -19% |
| O=c1[nH]c(=O)n(C2OC(COP(=O)(O)OP(=O)(O)O)C(O)C2O)cc1F (stereo not given) | 0.75% |
| O=c1[nH]c(=O)n(C2OC(CO)C(O)C2O)cc1OCc1ccccc1 (stereo not given) | -6.6% |
| COc1ccc(C(=O)/C=c2/c(CC(=O)c3ccc(OC)cc3)nc3nnc(N)n23)cc1 | 1.45% |
| COc1cc([C@@H]2C3C(=O)c4ccccc4C3[C@@H](c3cc(OC)c(OC)c(OC)c3)C23Cc2ccccc2C3=O)cc(OC)c1OC (stereo not given in full) | 23.4% |
| Cn1c(=O)c2c(nc(CCNC(=O)c3ccccc3)n2C)n(C)c1=O | 5.6% |
| O=C(NC1CCCCC1)C1C2CC3OC(=O)C1C3C2 (stereo not given) | 20.5% |
| COc1ccc(-c2cc(-c3ccccc3)nc(-c3cccc([N+](=O)[O-])c3)c2)cc1 | 21.2% |
| Cc1ccc(S(=O)(=O)CC(=O)c2ccc(Br)cc2)cc1 | 6.55% |
| N[C@H](CCC(=O)NCP(=O)(O)O)C(=O)O | -10.8% |
| NOCc1cc(Cl)sc1Cl | -23.9% |
| CCN(CC)CCCCCOC(=O)c1ccccc1 | 43.4% |
| CC(=O)OC1CC(OC(C)=O)C(OC(C)=O)CC1OC(C)=O (stereo not given) | 1.05% |
| CN1CCN(c2c3c(nc4ccccc24)CCCC3)CC1 | -10.3% |
| CC(C)(C)C(=O)CC(=O)C(F)(F)C(F)(F)C(F)(F)F.CC(C)(C)C(=O)CC(=O)C(F)(F)C(F)(F)C(F)(F)F.CC(C)(C)C(=O)CC(=O)C(F)(F)C(F)(F)C(F)(F)F.[Eu] | 39.8% |
| O=C1CC2CCC(C1)S2=O (stereo not given) | 12.8% |
| N#CC1(N(O)C(=O)Nc2ccccc2)CCCCC1 | 5.8% |
| Nc1ccc2[nH]cc(CCC(=O)O)c2c1 | -60.6% |
| CC12CCc3ccccc3C1=NNC(=O)C2 (stereo not given) | -5.85% |

| SMILES | growth inhibition |
| --- | --- |
| Cc1cccc(NC(=S)Nc2ccc(-c3ccc(NC(=S)Nc4cccc(C)c4)cc3)cc2)c1 | 16.2% |
| CCC(CC(N)=O)C(C#N)(C#N)C(N)=O (stereo not given) | 7.1% |
| O=C(O)/C=C/c1ccccc1Cl | 0.8% |
| OC(COc1cccc(C(F)(F)F)c1)CN1CCN(c2ccccc2)CC1 (stereo not given) | 75.4% (active) |
| COc1cc(/C=C2\C(=O)N(C(=O)c3ccc(NC(C)=O)cc3)N=C2C)ccc1O | -51% |
| COC(=O)c1cc(CN(C)C)c(O)c(CN(C)C)c1 | 2% |
| CCOC(=O)c1c(N=P(c2ccccc2)(c2ccccc2)c2ccccc2)nnc(-c2ccccc2)c1-c1ccccc1 | -6.55% |
| Nc1cc2c(cc1/C=C1\CCNC1=O)OCO2 | -11.8% |
| CC(C)CCCC(C)C1CCC2(C)C3=C(CCC12C)C1(C)CCC(=O)C(C)(C)C1CC3 (stereo not given) | 14.6% |
| COc1ccc(C2CC(=O)N(CC(=O)O)C(=O)C2)cc1 | -9.4% |
| CC(Cc1ccccc1)c1ccccc1 (stereo not given) | -0.05% |
| Cc1cc(=O)n(-c2ccccc2)c(=O)n1-c1nc2ccccc2[nH]1 | -4.35% |
| c1ccc2cc(CNCCCCNCCCNCc3ccc4ccccc4c3)ccc2c1 | 85% (active) |
| CCCCCCCCCCCCCCCCCCCCCC(=O)O | -2.15% |
| [Cl][Pt+2][Cl].[NH-]CC1(C[NH-])CCC1 | -18.9% |
| COc1cc2c(c3oc(=O)cc(CCC(=O)O)c13)C1CC(=O)OC1O2 (stereo not given) | -10.7% |
| CN=C(Nc1cccc(C(F)(F)F)c1)SCc1ccc(N=C=S)cc1 | 38.8% |
| CCCCCCCCCCCO | 2.15% |
| O=c1cccc2c3ccccc3ccn12 | 15.3% |
| O=C(NCCCCCCCCNC(=O)c1cccc2ccccc12)c1cccc2ccccc12 | -10.4% |

Source: PubChem BioAssay (NCI)
